{"source": "ChEMBL document CHEMBL3988442", "about": "“University of Dundee, Small-Polar-MMV Screening Library” (2021)", "note": "About 13,000 (27%) of roughly 48,000 compounds showed an effect of 50% or more. The list shows a part of the results."}
{"system": "Wolbachia pipientis", "assay": "Anti-Wolbachia Cell-Based Screen", "format": "functional", "set-up": "scale not given: in the data most compounds retested in dose-response had high values", "details": "5 µM", "units": {"Percent Effect": "%"}}
{"smiles": "CCn1nc(C)c(CNC(=O)c2cn(CCC3CCCCN3)nn2)c1C", "note": "(stereo not drawn)", "Percent Effect": -6.64}
{"smiles": "CC(NC(=O)c1cccs1)C(=O)NCc1ccccc1CN1CCCC1", "note": "(stereo not drawn)", "Percent Effect": 1.8}
{"smiles": "O=C(NCCn1nc2ccccn2c1=O)c1cc(-c2ccccc2)[nH]n1", "Percent Effect": 1.619}
{"smiles": "CC(C)(C)OC(=O)CNC(=O)CCc1nnc(-c2ccsc2)o1", "Percent Effect": -11.15}
{"smiles": "COc1ccc(CNc2cnn(CC(F)F)c2)cc1", "Percent Effect": 98.47}
{"smiles": "N#Cc1nccnc1N1CCC(c2nc(C(F)(F)F)c[nH]2)CC1", "Percent Effect": -6.885}
{"smiles": "Cc1nc(-c2ccco2)ccc1C(=O)N1CCCC1Cn1cccn1", "note": "(stereo not drawn)", "Percent Effect": -3.884}
{"smiles": "O=S(=O)(C1CC1)N1CCc2ncc(Cn3cncn3)n2CC1", "Percent Effect": -7.39}
{"smiles": "COCC(=O)N1CCCC1c1cc(N2CCN(C(C)=O)CC2)cc(C)n1", "note": "(stereo not drawn)", "Percent Effect": 110.9}
{"smiles": "Cn1cc(CN2CCCC3(COCCN(Cc4c[nH]nn4)C3)C2)cn1.O=C(O)C(F)(F)F.O=C(O)C(F)(F)F", "note": "(stereo not drawn)", "Percent Effect": -3.726}
{"smiles": "CC[C@H]1CN(S(=O)(=O)c2ccc(OC)cc2)CC[C@H]1CC(=O)O", "Percent Effect": 6.997}
{"smiles": "Cn1cc(C(=O)N2CCCCC2CCc2ccccc2)cn1", "note": "(stereo not drawn)", "Percent Effect": -0.576}
{"smiles": "CC(C)n1ccnc1CN1CCCN(C(=O)c2nccnc2N)CC1", "Percent Effect": 3.581}
{"smiles": "COc1ccccc1CNC1(CCO)CCOCC1", "Percent Effect": 8.279}
{"smiles": "Cc1cnn(C2CN(CC(O)c3ccccc3)C2)c1", "note": "(stereo not drawn)", "Percent Effect": 7.133}
{"smiles": "CC(NC(=O)Nc1nccs1)C(=O)NC1CCCC1", "note": "(stereo not drawn)", "Percent Effect": 13.07}
{"smiles": "O=C(c1ccnc(CC2COc3ccccc3C2)c1)N1CCCC1", "note": "(stereo not drawn)", "Percent Effect": 99.57}
{"smiles": "CCc1ccsc1C(=O)N1CCCC(c2noc(C)n2)C1", "note": "(stereo not drawn)", "Percent Effect": -6.826}
{"smiles": "Nc1ncnc2nc(C3CCN(C(=O)Cc4ccccc4)C3)ccc12", "note": "(stereo not drawn)", "Percent Effect": 78.69}
{"smiles": "Cc1cc(C)c(CNC(=O)NCCNc2ncccn2)c(=O)[nH]1", "Percent Effect": -4.444}
{"smiles": "O=C(C1CCCC1)N1C[C@@H]2CCN(c3cccnc3)C[C@@H]2C1.O=C(O)C(F)(F)F", "Percent Effect": -15.19}
{"smiles": "CCNC(=O)N1CCC(NC(=O)NCCc2cc3ccccc3o2)C1", "note": "(stereo not drawn)", "Percent Effect": -2.435}
{"smiles": "COCc1noc(Cn2c(=O)[nH]c3ccccc32)n1", "Percent Effect": 93.82}
{"smiles": "C[C@@H]1CN(Cc2cc(C3CCCCC3)no2)CC[C@]1(C)O", "Percent Effect": 4.197}
{"smiles": "FC(F)(F)c1ccc(-c2cc(NC3CCNCC3)nc3[nH]ccc23)nc1", "Percent Effect": -3.524}
{"smiles": "COc1cc(-c2n[nH]c(CO)n2)cc(OC)c1OC", "Percent Effect": 101.2}
{"smiles": "CN1CCOC(C)(C(=O)Nc2nccs2)C1", "note": "(stereo not drawn)", "Percent Effect": 89.7}
{"smiles": "Cn1cc(Cl)c(C(=O)N2CCC(N3CCc4ccccc4C3)CC2)n1", "Percent Effect": 3.443}
{"smiles": "c1cnnc(N[C@@H]2CC[C@@H]3CN(Cc4c[nH]c5ccccc45)C[C@@H]32)c1", "Percent Effect": 81.26}
{"smiles": "O=C(c1ccnn1-c1ccc2ccccn12)N1CCOCC1", "Percent Effect": 95.26}
{"smiles": "CN(Cc1ccco1)Cc1cncc2c1CCN(Cc1ccoc1)C2.Cl.Cl.Cl", "Percent Effect": 96.91}
{"smiles": "CC(C)c1noc(C(C)N2CCN(Cc3noc(C4CC4)n3)CC2)n1", "note": "(stereo not drawn)", "Percent Effect": 18.72}
{"smiles": "CN1N=C(C(=O)N2CCCC(CCc3c(F)cccc3F)C2)CCC1=O", "note": "(stereo not drawn)", "Percent Effect": 7.677}
{"smiles": "CNC(=O)C(NC(C)=O)c1ccc(F)c(F)c1", "note": "(stereo not drawn)", "Percent Effect": -14.34}
{"smiles": "O=C(C1CCCO1)N1CCC(n2cc(-c3ccc(F)cc3)nn2)CC1", "note": "(stereo not drawn)", "Percent Effect": -2.259}
{"smiles": "O=C(CC1=CCCCC1)NCc1ccnc(OC2CCOCC2)c1", "Percent Effect": 4.75}
{"smiles": "COC(=O)CCN1CCCC1c1ccccc1Cl", "note": "(stereo not drawn)", "Percent Effect": -1.683}
{"smiles": "COC(=O)N1CCC(NC(=O)N2CCCC2c2ccsc2)CC1", "note": "(stereo not drawn)", "Percent Effect": 22.17}
{"smiles": "O=C1NC[C@@]2(C(=O)O)CN(Cc3ccc(Oc4ccccc4)cc3)C[C@@H]12", "Percent Effect": 22.58}
{"smiles": "Cc1csc(CNC(=O)CCCc2cccs2)n1", "Percent Effect": 21.24}
{"smiles": "COc1c(C2CCCN2C(=O)c2ccoc2C)c(C)nn1C", "note": "(stereo not drawn)", "Percent Effect": -17.99}
{"smiles": "COc1ccccc1NCC(=O)NCc1scnc1C", "Percent Effect": -10.76}
{"smiles": "COc1cnc(C2(O)CCN(C(=O)c3ccncc3)CC2)c(OC)n1", "Percent Effect": -4.993}
{"smiles": "COCCS(=O)(=O)N(Cc1cscn1)c1ccccc1", "Percent Effect": -16.91}
{"smiles": "Cc1cccc(OCCC(=O)N(C)CC(C)C#N)c1C", "note": "(stereo not drawn)", "Percent Effect": 20.16}
{"smiles": "CNC(=O)[C@@]12CCCN(c3ncccn3)[C@@H]1CN(c1ncc(C)cn1)C2", "Percent Effect": -6.772}
{"smiles": "Cc1ccc(CNC(=O)CCC(=O)NCCC(C)C)o1", "Percent Effect": -4.384}
{"smiles": "CC(C)c1cc(CN(C)C(=O)CN2CCNC2=O)no1", "Percent Effect": 133}
